Compound activity from PubChem BioAssay.
A selection: hits, their analogues and other compounds. The true share with any hit is near 4.5%.
HDAC3 inh: human HDAC3 inhibition | recombinant HDAC3, fluorogenic peptide/trypsin coupled, fluorescence | hit rate 0.15% among 320,000 | inhibition, % at 8.3 µM | O15379; in the data active = inhibition above about 26%, passing the limit was not always enough; inconclusive = no clear call, values can overlap the other calls
Rce1 inhib: yeast Ras-converting enzyme inhibition; Q03530; yeast membranes, quenched prenylated peptide cleavage fluorescence; calls only; hit rate 0.27% among 290,000; AID 2563;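 active = fall in fluorescence gain of 50% or more versus controls, with final raw signal at or below 3038400; inconclusive = same 50% fall but final raw signal above 3038400; inactive = fall in fluorescence gain under 50%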;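 also: plate controls were neutral control wells for no effect and wells lacking membranes for full effect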
ALR inh: human ALR oxidase inhibition via reduced H2O2; purified ALR, DTT oxidation, H2O2 HRP-luminol luminescence; hit rate 3.8% among 290,000; inhibition, % (no concentration beside the values); P55789; AID 485317;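 active = mean replicate inhibition above about 79%, with every replicate also reaching it, limit read from the data; inconclusive = only one of the two criteria met; inactive = mean below limit and not every replicate reaching it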
Efflux pump inh: inhibitors of Candida antifungal efflux pumps expressed in yeast; S. cerevisiae Candida pump triplex, Nile Red efflux; inhibition, % at 10 µM; hit rate 0.44% among 330,000;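 active = plate passing quality check with inhibition over a set limit, or well fluorescence over plate mean plus 4 SD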;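 also: Nile Red retained in pooled yeast measured as flow cytometry median fluorescence; 0% = buffer negative control and 100% = Enniatin B positive control; higher means more Nile Red kept so more efflux inhibition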
Rtt109 Vps75: C. albicans Rtt109 histone acetyltransferase inhibition | purified Rtt109/Vps75, ThioGlo CoA-SH fluorescence, 4 h | AID 540336 | inhibition, % at 34.9 µM | hit rate 0.16% among 330,000 | Q5AAJ8;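 active = inhibition of at least 50% in every replicate; inconclusive = best replicate reaches 50% inhibition but some replicates fall short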
GRK2 inh: human GRK2 inhibition via aptamer displacement; AID 488847; hit rate 0.59% among 330,000; bead flow cytometry, FAM-aptamer displacement from GRK2; P25098; inhibition of aptamer binding, % at 10 µM;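 active = inhibition of aptamer binding above 40%, roughly 3 SD of noise, on plates passing a quality check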;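 also: median bead fluorescence of bound FAM aptamer so fluorescent compounds give negative values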
Target sequence (P25098 whole entry, looked up): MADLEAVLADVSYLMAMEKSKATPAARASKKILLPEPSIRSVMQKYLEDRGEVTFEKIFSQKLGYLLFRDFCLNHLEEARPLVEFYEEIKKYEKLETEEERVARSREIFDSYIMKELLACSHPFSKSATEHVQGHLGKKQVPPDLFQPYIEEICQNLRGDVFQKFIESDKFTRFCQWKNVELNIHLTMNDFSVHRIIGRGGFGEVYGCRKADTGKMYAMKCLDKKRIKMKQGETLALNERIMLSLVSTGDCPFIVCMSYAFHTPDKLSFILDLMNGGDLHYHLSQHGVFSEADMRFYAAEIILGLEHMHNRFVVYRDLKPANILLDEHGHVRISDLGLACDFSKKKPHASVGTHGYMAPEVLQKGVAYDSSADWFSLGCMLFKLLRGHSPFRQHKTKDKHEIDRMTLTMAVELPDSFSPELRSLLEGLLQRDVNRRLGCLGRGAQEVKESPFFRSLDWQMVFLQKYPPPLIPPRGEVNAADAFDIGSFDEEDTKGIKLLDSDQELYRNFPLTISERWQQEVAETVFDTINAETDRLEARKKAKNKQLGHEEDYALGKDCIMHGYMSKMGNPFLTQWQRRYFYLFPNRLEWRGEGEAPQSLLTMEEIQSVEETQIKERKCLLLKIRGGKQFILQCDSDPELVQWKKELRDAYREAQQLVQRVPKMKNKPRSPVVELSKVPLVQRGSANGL
* marks the source's active call; other numbers are inactive results; i = inactive; ? = inconclusive; . = no result given; + = active, no number.

SMILES | HDAC3 inh | Rce1 inhib | ALR inh | Efflux pump inh | Rtt109 Vps75 | GRK2 inh
O=C(NNC(=O)c1ccccc1-n1cccc1)c1cncc(Br)c1 | 5 | . | . | 0 | -2 | 0
COc1ccccc1CC(=O)Nc1ccccc1O | 5 | i | 89* | 0 | -4 | 2
Cc1ccc(S(=O)(=O)N2CCN(C(=O)COC(=O)CCc3ccccc3)CC2)c(C)c1 | 5 | . | . | 0 | -2 | 0
O=[N+]([O-])c1cc(S(=O)(=O)C(F)(F)F)ccc1NCC1CCCO1 (centres undefined) | 8 | i | -16 | 0 | 4 | 3
COc1cc(/C=C/C(=O)OCC(=O)N2CCC(C)CC2)ccc1O | -1 | i | 99* | 0 | -9 | 0
O=C(c1ccccc1)c1ccccc1C(=O)c1ccccc1 | -2 | i | -10 | 0 | 4 | 3
Cc1ccc(C)c(-c2nc3ccc(N)cc3[nH]2)c1 | -141 | i | 99* | 0 | 1 | 0
COc1cc(C=NNC(=O)c2ccccc2NS(=O)(=O)c2cccs2)cc(OC)c1O | -3 | . | 99* | 0 | 12 | 5
COc1cc(NC(=O)NCCN2CCN(c3ccccc3)CC2)cc(OC)c1OC | 8 | i | 98* | 0 | 2 | 0
Cc1ccn2c(=O)nc(SCC(=O)Nc3ccc4c(c3)OCCO4)nc2c1 | 3 | i | 97* | 0 | 6 | 1
Nc1nc2c(ncn2C2C[C@H](O)[C@@H](CO)O2)c(=O)[nH]1 (some centres undefined) | 0 | i | 1 | 0 | -2 | 1
Cc1ccc(OC(=S)Nc2ccc(O)cc2)cc1 | 6 | . | 99* | 0 | -4 | 0
Nc1nc(OCC2CCCCC2)c2[nH]cnc2n1 | 1 | i | 97* | 0 | 1 | 0
CCCCNC(=O)C(CC)Sc1nc2sc(C(=O)OC)c(C)c2c(=O)n1N (centres undefined) | -30 | + | 8 | 0 | -19 | 2
Cc1c(Cl)cccc1-c1ccc(CNCc2ccccn2)o1 | 0 | i | . | 0 | -7 | 1
Cc1nnc(-c2ccc(N3CCCCCC3)c([N+](=O)[O-])c2)o1 | -2 | i | 3 | 0 | -1 | 0
CS(=O)(=O)Nc1ccccc1C(=O)N1CCN(c2ccccc2)CC1 | 0 | i | 98* | 0 | . | 0
N#Cc1c(Nc2ccccc2Cl)s[nH]c1=O | 4 | i | 22 | 0 | 109* | 0
O=C(CCN1C(=O)/C(=C/c2ccccc2Cl)SC1=S)NCCc1ccc(O)cc1 | 3 | i | -1 | 0 | -3 | 0
Cc1ccc(C(=O)OCC(=O)NC2CC2)cc1S(=O)(=O)N1CCOCC1 | -1 | . | -3 | 0 | 2 | 2
O=C(NCCc1ccccc1)c1nc2c(nnn2Cc2ccccc2Cl)c(=O)[nH]1 | ? | i | 63 | 0 | 16 | 0
COC(=O)c1ccc2nc(-c3ccc(S(C)(=O)=O)cc3)cn2c1 | -7 | i | 1 | 0 | -3 | 7
Cc1[nH]nc2c1C(=O)CC(C)(C)C2 | -6 | i | -16 | 0 | -11 | 0
CCc1nnc(NC(=O)CSc2nnc(CNc3ccc(Cl)cc3)o2)s1 | 5 | i | 99* | 0 | 4 | 3
COC(=O)C1=C(C)OC(N)=C(C#N)C1c1c(C)nn(-c2ccccc2)c1Cl (centres undefined) | -3 | i | . | 0 | -1 | 0
SMILES | HDAC3 inh | Rce1 inhib | ALR inh | Efflux pump inh | Rtt109 Vps75 | GRK2 inh
CCn1c(SCC(=O)Nc2ccccc2OC)nc(O)cc1=O | -2 | i | 98* | 0 | 2 | 0
CC1(C)CC(=O)C(=Cc2cn(CCC#N)nc2-c2ccc(F)cc2)C(=O)C1 | 0 | . | 95* | 0 | 1 | 2
COc1ccc(CN2CCNC(=O)C2CC(=O)N(C)Cc2nonc2C)c(F)c1 (centres undefined) | -1 | i | -5 | 0 | 0 | 0
N#Cc1nc(-c2ccco2)oc1NCCc1ccccc1 | -12 | i | 98* | 0 | -4 | 1
CSc1ccccc1-c1nc(-c2ccncc2)no1 | 7 | i | -5 | 0 | 4 | 0
CC(=O)Nc1nc(C)c(-c2csc(Nc3ccc(O)cc3)n2)s1 | 2 | . | 99* | 0 | -10 | 2
O=C(CNC(=O)/C=C/c1ccco1)N=Nc1c(O)[nH]c2ccccc12 | 1 | i | 49 | 0 | -3 | 50*
O=c1cc(CN2CCN(c3ccc(O)cc3)CC2)nc2scc(-c3ccccc3)n12 | 2 | i | 94* | 0 | 6 | 3
Nn1c(SCC(=O)NC2CCCCC2)nnc1-c1ccccc1F | -1 | . | -2 | 0 | -2 | 0
CC(/C=C/c1ccc(Cl)o1)=C\C(=O)O | 3 | i | 4 | 0 | 7 | 38
CCOC(=O)N1CCN(C(=O)c2cc3cc(OC)c(OC)cc3[nH]2)CC1 | 0 | i | -22 | 0 | 0 | 0
COC(=O)C1CN(Cc2ccccc2)C(=O)C1=O (centres undefined) | . | . | . | . | 1 | .
CN1/C(=C/C(=O)c2nc(S(C)(=O)=O)ncc2Cl)C(C)(C)c2ccccc21 | 7 | i | 98* | 0 | 35 | 1
C/C(CC(=O)NCc1ccco1)=N\NC(=O)c1ccc(Cl)cc1Cl | -1 | i | -3 | 0 | 0 | 2
CCCn1c(SCC(=O)N2CCc3ccccc32)n[nH]c1=O | -3 | . | 0 | 0 | 3 | 3
Cc1cc(OCC(=O)NNC(=S)NC(=O)c2ccc(Br)o2)ccc1Cl | 2 | i | 88* | 0 | 8 | 0
Cc1ccc(C(=O)CSc2nc(N)cc(=O)[nH]2)cc1C | 5 | i | 99* | 0 | -6 | 0
CCCc1cc(=O)[nH]c(SCC(=O)CSc2nc(CCC)cc(=O)[nH]2)n1 | 45* | i | 71 | 0 | -16 | 0
C/C(=N\NC(=O)c1ccc(Br)cc1)c1cccc(NC(=O)c2cccnc2)c1 | 1 | + | 4 | 0 | 2 | 3
N#C/C(=C\c1ccncc1)C(=O)Nc1ccc(C(=O)O)cc1 | 0 | i | 95* | 0 | 3 | 0
COc1ccc(-n2nc(C(=O)NCC(=O)N(C)Cc3ccccc3)c3ccccc3c2=O)cc1 | 3 | + | 1 | 0 | -2 | 0
CCOc1cc(/C=N/Nc2cccc(C(=O)O)c2)ccc1OC(=O)c1ccccc1 | . | i | . | . | -3 | .
CN1/C(=C\C=N\NC(=O)c2cccnc2)C(C)(C)c2ccccc21 | 14 | i | 98* | 0 | 0 | 2
Cc1cc(C)cc(Nc2ccc(C(=O)O)cc2[N+](=O)[O-])c1 | 10 | i | -3 | 0 | 9 | 3
O=C(CSC1=NC(=O)C(c2ccccc2)C(=O)N1)Nc1cccc(Cl)c1 (centres undefined) | 15 | i | 98* | 0 | 27 | 1
